Measurements as given in PubChem BioAssay (NCI).
The panel holds about 79,000 compounds, 15% with a hit somewhere; the sample as a whole holds those more often. The source made the active and inactive calls. Rule as the data show it: active = growth inhibition above about 70%; inactive = the rest.

Assays:
[1] = NCI Yeast Anticancer Drug Screen. Data for the rad52 strain (AID 147);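 also: 0% = growth of vehicle-treated control cultures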; conditions: S. cerevisiae rad52 mutant growth inhibition, stronger effect = higher value
Outline: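 Read-out: growth inhibition versus vehicle-treated controls. Cells were a DNA repair-deficient yeast strain treated with compounds.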

[2] = NCI Yeast Anticancer Drug Screen. Data for the wt1 strain (AID 149);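 also: 0% = growth of vehicle-treated wt1 cultures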; conditions: S. cerevisiae wt1 strain (SPY 50644) growth inhibition, stronger effect = higher value
Outline: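 Measured: growth of wt1 yeast under compound versus vehicle treatment, reported as inhibition.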

[3] = NCI Yeast Anticancer Drug Screen. Data for the rad50EPP+ strain (AID 151);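 also: 0% = growth of vehicle-treated control cultures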; conditions: S. cerevisiae rad50 mutant strain, stronger effect = higher value
Outline: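 Growth inhibition read against vehicle controls in rad50EPP+ yeast, a strain altered in DNA damage repair, after compound exposure.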

[4] = NCI Yeast Anticancer Drug Screen. Data for the mgt1 strain (AID 153); conditions: S. cerevisiae mgt1 mutant growth inhibition, stronger effect = higher value
Outline: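 mgt1 yeast grown with test compound; read-out is growth inhibition versus vehicle-treated cultures.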

[5] = NCI Yeast Anticancer Drug Screen. Data for the rad50 strain (AID 155);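 also: 0% = growth of vehicle-only cultures of the same strain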; conditions: S. cerevisiae rad50 strain growth inhibition, stronger effect = higher value
Outline: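 Growth of the mutant yeast was measured after compound exposure and referenced to vehicle-treated cultures.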

[6] = NCI Yeast Anticancer Drug Screen. Data for the mec2-1 strain (AID 157); conditions: S. cerevisiae mec2-1 strain, stronger effect = higher value
Outline: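 Yeast mec2-1 mutant treated with compound. Readout: growth inhibition vs vehicle controls.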

[7] = NCI Yeast Anticancer Drug Screen. Data for the rad14 strain (AID 159);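 also: 0% = growth of vehicle-treated control cultures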; conditions: S. cerevisiae rad14 strain growth inhibition, stronger effect = higher value
Outline: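 Here, inhibition of yeast growth was measured after compound exposure, using a strain with a genetic defect in DNA damage repair and vehicle-treated cultures as the reference.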

[8] = NCI Yeast Anticancer Drug Screen. Data for the sgs1 mgt1 strain (AID 161);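 also: 0% = growth of cultures given vehicle only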; conditions: S. cerevisiae sgs1 mgt1 strain, stronger effect = higher value
Outline: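 Test agents were incubated with a DNA-repair-mutant yeast strain. Growth was then read and compared against vehicle-treated controls.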

[9] = NCI Yeast Anticancer Drug Screen. Data for the CLN2oe strain (AID 163);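 also: 0% = growth of vehicle-only control cultures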; conditions: S. cerevisiae CLN2oe strain, stronger effect = higher value
Outline: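 Read-out: yeast growth inhibition, expressed relative to vehicle-only controls. The strain bears an engineered cell-cycle alteration.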

[10] = NCI Yeast Anticancer Drug Screen. Data for the cln2 rad14 strain (AID 165);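 also: 0% = growth equal to vehicle treated cultures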; conditions: S. cerevisiae cln2 rad14 strain, stronger effect = higher value
Outline: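 cln2 rad14 yeast strain; compound exposure; growth inhibition read vs vehicle controls.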

[11] = NCI Yeast Anticancer Drug Screen. Data for the bub3 strain (AID 167); conditions: S. cerevisiae bub3 mutant strain, stronger effect = higher value
Outline: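 Whole-cell yeast assay. The mutant strain was incubated with compounds, and growth inhibition was determined by comparison with vehicle-treated cells.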

[12] = NCI Yeast Anticancer Drug Screen. Data for the wt2 strain (AID 169);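 also: 0% = growth of vehicle-treated yeast cultures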; conditions: S. cerevisiae wt2 strain growth inhibition, stronger effect = higher value
Outline: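 Read-out: growth inhibition versus vehicle-treated control cultures after compound exposure of the yeast strain.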

[13] = NCI Yeast Anticancer Drug Screen. Data for the sgs1 strain (AID 173);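 also: 0% = growth of vehicle-only control cultures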; conditions: S. cerevisiae sgs1 mutant, stronger effect = higher value
Outline: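 Read-out: yeast growth inhibition relative to vehicle controls, following compound exposure of a strain with a defined DNA repair/cell cycle alteration.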

[14] = NCI Yeast Anticancer Drug Screen. Data for the mlh1 rad18 strain (AID 175); conditions: S. cerevisiae mlh1 rad18 strain growth inhibition, stronger effect = higher value
Outline: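 Yeast w/ defined DNA-repair lesions; compound exposure; growth vs vehicle controls → % inhibition.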

[15] = NCI Yeast Anticancer Drug Screen. Data for the rad18 strain (AID 177); conditions: S. cerevisiae rad18 mutant growth inhibition, stronger effect = higher value
Outline: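 Readout: growth inhibition vs vehicle controls. Cells: genetically altered yeast strain, DNA repair defect.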

[16] = at 5.0 µM (retest, dose inferred, filed as 0.5)
[17] = at 50.0 µM (retest, dose inferred, filed as 5.0)

Measured: growth inhibition

N#CC(C#N)=NNc1ccc(S(=O)(=O)O)cc1
active: [5]; [16] 85% | [5]; [17] 99% | [6]; [16] 93% | [6]; [17] 99% | [14]; [17] 100%
inactive: [1]; at 1.2 µM -6% | [1]; at 3.7 µM 3% | [1]; at 11.0 µM 4% | [1]; at 33.0 µM 14% | [1]; at 100.0 µM 4% | [2]; at 1.2 µM -19% | [2]; at 3.7 µM -18% | [2]; at 11.0 µM -19% | [2]; at 33.0 µM -14% | [2]; at 100.0 µM -3% | [3]; at 1.2 µM 2% | [3]; at 3.7 µM 2% | [3]; at 11.0 µM 19% | [3]; at 33.0 µM -4% | [3]; at 100.0 µM 9% | [4]; at 1.2 µM 3% | [4]; at 3.7 µM 1% | [4]; at 11.0 µM -3% | [4]; at 33.0 µM 7% | [4]; at 100.0 µM 9% | [5]; at 1.2 µM -20% | [5]; at 3.7 µM -27% | [5]; at 11.0 µM -25% | [5]; at 33.0 µM -26% | [5]; at 50.0 µM 19.3% | [5]; at 100.0 µM -9% | [6]; at 1.2 µM -20% | [6]; at 3.7 µM -22% | [6]; at 11.0 µM -29% | [6]; at 33.0 µM -24% | [6]; at 50.0 µM 17.7% | [6]; at 100.0 µM -28% | [7]; at 1.2 µM 11% | [7]; at 3.7 µM 13% | [7]; at 11.0 µM 3% | [7]; at 33.0 µM 2% | [7]; at 100.0 µM 23% | [8]; [16] -2% | [8]; [17] 32% | [8]; at 50.0 µM 22.8% | [9]; at 1.2 µM -17% | [9]; at 3.7 µM -12% | [9]; at 11.0 µM -11% | [9]; at 33.0 µM -19% | [9]; at 100.0 µM -24% | [10]; [16] 0% | [10]; [17] 23% | [10]; at 50.0 µM 17.9% | [11]; at 1.2 µM -30% | [11]; at 3.7 µM -29% | [11]; [16] 17% | [11]; at 11.0 µM -30% | [11]; at 33.0 µM -29% | [11]; [17] 28% | [11]; at 50.0 µM 24.1% | [11]; at 100.0 µM -26% | [12]; at 1.2 µM -15% | [12]; at 3.7 µM -18% | [12]; at 11.0 µM -6% | [12]; at 33.0 µM -17% | [12]; at 100.0 µM -7% | [13]; at 1.2 µM -8% | [13]; at 3.7 µM -9% | [13]; at 11.0 µM -7% | [13]; at 33.0 µM 10% | [13]; at 100.0 µM 11% | [14]; [16] 63% | [14]; at 50.0 µM 20.6% | [15]; at 1.2 µM 2% | [15]; at 3.7 µM -6% | [15]; at 11.0 µM 5% | [15]; at 33.0 µM 1% | [15]; at 100.0 µM 2%
